Test results reported in PubChem BioAssay.
Values joined by “and” are separate entries in the source; they are usually repeats but may differ in a detail not shown here. Equal entries are not always repeated. Inconclusive results are not listed. Active and inactive are the calls of the source.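 The calls were made as follows, unless noted: active = compounds killing one labelled cell type while sparing the other, by normalised counts and ratio limits, not self-fluorescent; inactive = the rest.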

Experiments:
[1] = differential killing of epithelial or mesenchymal cells, primary screen, imaging, PC-3E GFP, TEM4-18 mCherry, co-culture (AID 1345086); conditions: imaging cell counts, at 1 µM; for red/green cell ratio (normalised): actives lie on both sides, counts scaled to control wells, 1 = unselective;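 as to all read-outs here: cells exposed to compound for 72 h before imaging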;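 as to red/green cell ratio (normalised): normalised mesenchymal count divided by normalised epithelial count so high means epithelial killing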
[2] = modulation of C. elegans fzo-1 (AID 1259413; call rule not given here;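 also: fzo-1 mutant C. elegans worms in liquid wells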); conditions: C. elegans fzo-1 modulator screen, mean read-out; stronger effect = higher value
[3] = growth inhibition of DIPG glioma cells, dose response, cell-based, JHH-DIPG-1, MIPE4.0, CellTiter-Glo, qHTS (AID 1347062; cut-off not given, nearly all actives have AC50 up to about 27 µM); conditions: JHH-DIPG-1 viability, CellTiter-Glo ATP luminescence
[4] = growth inhibition of DIPG glioma cells, dose response, cell-based, SU-DIPG-IV, MIPE4.0, CellTiter-Glo, qHTS (AID 1347063; cut-off not given, nearly all actives have AC50 up to about 30 µM;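 also: compound exposure lasted 48 hours before the viability readout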); conditions: SU-DIPG-IV viability, CellTiter-Glo ATP luminescence
[5] = measured here: epithelial PC-3E GFP cell survival
[6] = measured here: mesenchymal TEM4-18 mCherry cell survival

O=C(O)CCCCCCCC(=O)O
red/green cell ratio (normalised) [1]: 0.99 (inactive) | normalised cell number [1, 5]: 1.08 | normalised cell number [1, 6]: 1.07

CN1CCC(OC(c2ccccc2)c2ccccc2)CC1
red/green cell ratio (normalised) [1]: 1.14 (inactive) | normalised cell number [1, 5]: 1.05 | normalised cell number [1, 6]: 1.2

COc1ccc2cc1Oc1ccc(cc1)C[C@H]1c3c(cc4c(c3Oc3cc5c(cc3OC)CCN(C)[C@@H]5C2)OCO4)CCN1C
red/green cell ratio (normalised) [1]: 0.85 (inactive) | normalised cell number [1, 5]: 0.93 | normalised cell number [1, 6]: 0.78

O=C1Nc2ccc(Cl)cc2[C@@](C#CC2CC2)(C(F)(F)F)O1
mean signal [2]: 218 (inactive) | outcome [3]: inactive | AC50 [4]: 29.6 µM (active)

CC1(C)S[C@@H]2[C@H](NC(=O)C(C(=O)O)c3ccccc3)C(=O)N2[C@H]1C(=O)O (stereo partly specified)
red/green cell ratio (normalised) [1]: 1.24 (inactive) | normalised cell number [1, 5]: 0.99 | normalised cell number [1, 6]: 1.23

Cc1nccn1CC1CCc2c(c3ccccc3n2C)C1=O (stereo unspecified)
mean signal [2]: 237 (inactive) | outcome [3]: inactive

O=C(O)c1ccccc1OP(=O)(O)O
red/green cell ratio (normalised) [1]: 0.9 (inactive) | normalised cell number [1, 5]: 1.17 | normalised cell number [1, 6]: 1.05

CC(N)CCCC(C)(C)O (stereo unspecified)
red/green cell ratio (normalised) [1]: 0.95 (inactive) | normalised cell number [1, 5]: 0.99 | normalised cell number [1, 6]: 0.93

Cc1c(Nc2ncccc2C(=O)O)cccc1C(F)(F)F
red/green cell ratio (normalised) [1]: 1.03 (inactive) and 0.93 (inactive) | normalised cell number [1, 5]: 1.09 and 1.11 | normalised cell number [1, 6]: 1.12 and 1.03

COc1ccc(NS(=O)(=O)c2ccc(N)cc2)nn1
red/green cell ratio (normalised) [1]: 1.05 (inactive) | normalised cell number [1, 5]: 0.94 | normalised cell number [1, 6]: 0.98

CCn1cc(C(=O)O)c(=O)c2cc3c(cc21)OCO3
red/green cell ratio (normalised) [1]: 1.09 (inactive) | normalised cell number [1, 5]: 1.15 | normalised cell number [1, 6]: 1.25

O=C1c2ccccc2C(=O)c2c1ccc(O)c2O
red/green cell ratio (normalised) [1]: 0.87 (inactive) | normalised cell number [1, 5]: 1.05 | normalised cell number [1, 6]: 0.91

NCCS
red/green cell ratio (normalised) [1]: 1.27 (inactive) | normalised cell number [1, 5]: 0.91 | normalised cell number [1, 6]: 1.16

Cc1ccccc1OCC(O)CO (stereo unspecified)
red/green cell ratio (normalised) [1]: 1.04 (inactive) | normalised cell number [1, 5]: 1.05 | normalised cell number [1, 6]: 1.1
